# In PubChem BioAssay (NCI):
# Compounds without any hit were thinned out: in the full panel of roughly 83,000, 20% have a hit.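 The test compound was applied at a single concentration to cells in 96-well plates for 48 hours, and percent growth was recorded.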 Values without a mark were called inactive. Activity calls are given as the source filed them. The calls were made as follows: active = growth percent below 10; inactive = the rest.
# Assays:
# Experiment in all cases: NCI-60 one-dose screen, 48 h (100 = growth as untreated, 0 = no growth, -100 = all killed)
# Settings in all cases: 10 µM unless noted
# NCI-H23 lung = tested on: NCI-H23 lung
# NCI-H226 lung = tested on: NCI-H226 lung
# NCI-H322M lung = tested on: NCI-H322M lung
# HOP-62 NSCLC = tested on: HOP-62 NSCLC
# NCI-H460 lung = tested on: NCI-H460 lung
# HOP-92 NSCLC = tested on: HOP-92 NSCLC
# NCI-H522 lung = tested on: NCI-H522 lung
# A549/ATCC NSCLC = tested on: A549/ATCC NSCLC
# 786-0 renal = tested on: 786-0 renal
# COLO 205 colon = tested on: COLO 205 colon
# DU-145 prostate = tested on: DU-145 prostate
# K-562 leukemia = tested on: K-562 leukemia
# MALME-3M melanoma = tested on: MALME-3M melanoma
# MDA-MB-231 breast = tested on: MDA-MB-231 breast
# RXF 393 renal = tested on: RXF 393 renal
# SF-268 CNS = tested on: SF-268 CNS
# SF-295 CNS = tested on: SF-295 CNS
# SF-539 CNS = tested on: SF-539 CNS
# UACC-257 melanoma = tested on: UACC-257 melanoma
# M14 melanoma = tested on: M14 melanoma
SMILES,growth (NCI-H23 lung),growth (NCI-H226 lung),growth (NCI-H322M lung),growth (HOP-62 NSCLC),growth (NCI-H460 lung),growth (HOP-92 NSCLC),growth (NCI-H522 lung),growth (A549/ATCC NSCLC),growth (786-0 renal),growth (COLO 205 colon),growth (DU-145 prostate),growth (K-562 leukemia),growth (MALME-3M melanoma),growth (MDA-MB-231 breast),growth (RXF 393 renal),growth (SF-268 CNS),growth (SF-295 CNS),growth (SF-539 CNS),growth (UACC-257 melanoma),growth (M14 melanoma)
Cc1oc(-c2ccc(Cl)cc2Cl)cc1C(=O)Nc1nccs1,87.4%,62.6%,91.1%,85.4%,60.7%,110%,89.7%,51.8%,90.7%,87.9%,104%,95.1%,85.1%,83.2%,88.2%,100%,87%,95.9%,114%,99.5%
NNCCc1ccc(NC(=O)CCCc2ccc(/C=C/C(=O)NO)cc2)cc1,64.9%,36%,64%,32.8%,62.8%,28.8%,16.6%,76.4%,71.3%,71.2%,72.6%,7.74% (active),39.4%,42.3%,63.6%,45.3%,77.7%,53.3%,51.7%,61.1%
O=C1c2cc3c(cc2-c2c1c1ccc(F)cc1c(=O)n2C[C@H](O)[C@H](O)[C@H](O)CO)OCO3,-49.4% (active),-34.7% (active),8.49% (active),-23.1% (active),1% (active),-7.34% (active),-24.6% (active),-45.1% (active),0.283% (active),-30.9% (active),-1.68% (active),5.32% (active),-48.9% (active),-1.24% (active),-57.2% (active),1.96% (active),-23.6% (active),-41.1% (active),-43.4% (active),-20.4% (active)
CC(=O)NCC1c2c(n(C)c3c(Cl)c(Cl)ccc23)C(=O)NC1(C)C (stereo not given),90.3%,97.1%,91.9%,88.2%,96.6%,90.6%,92.8%,94.4%,100%,113%,108%,79.5%,108%,112%,90.5%,108%,89.5%,94.5%,103%,94.2%
O=C1c2ccccc2C(=O)c2c1ccc1[nH]c(-c3cccs3)nc21,84.5%,91.9%,60.9%,102%,73.7%,80.8%,78.9%,66.7%,99.9%,103%,88.9%,80.7%,81.9%,70.9%,81%,87.6%,120%,77.5%,87.5%,106%
CC(C)C1=C[C@@]23CC[C@@H]4[C@](C)(CCC[C@@]4(C)C(=O)N4CCCNCC4)[C@H]2C[C@@H]1[C@H]1C(=O)CCC(=O)[C@H]13,96.4%,101%,106%,97.3%,104%,101%,91.5%,101%,104%,134%,114%,93.5%,99.9%,109%,104%,97.8%,93.7%,93.7%,106%,93%
C=CCSSC1N=CNc2nc[nH]c21 (stereo not given),54.6%,73%,42.8%,1.1% (active),52.5%,30.8%,0.803% (active),95.1%,13.9%,34.9%,35.8%,11.9%,29.9%,39.8%,42.5%,27.6%,33.2%,16.4%,43.6%,8.72% (active)
COc1ccc(CCNc2nc(SC)nc(-c3cccc([N+](=O)[O-])c3)c2C#N)cc1OC,92.7%,49.2%,88.2%,67.6%,88.5%,75.8%,66.7%,82.2%,93.2%,113%,91.7%,92.1%,77.8%,83.1%,90.1%,63.6%,88.5%,74.6%,89.7%,93.1%
COc1ccccc1NS(=O)(=O)c1ccc2oc(SC(C)C)nc2c1,61%,53.8%,99.7%,97.3%,77.2%,79.4%,65.6%,75.9%,64.2%,109%,98.9%,45.8%,81.7%,86.5%,107%,89.8%,88.5%,103%,71.8%,110%
O=C1/C(=C/c2cn(-c3ccccc3)nc2-c2ccccc2)SC(=S)N1CCc1ccccc1,102%,99.4%,113%,94%,102%,122%,93.5%,111%,106%,116%,110%,108%,104%,106%,111%,95.5%,103%,106%,113%,102%
CNC(=O)c1cc(Oc2ccc(NC(=O)Nc3ccc(Cl)c(SC)c3)c(F)c2)ccn1,29.7%,40.4%,74.5%,62.1%,58.2%,48.8%,17.5%,39.9%,88.5%,24.4%,72.1%,18.1%,27.5%,50.1%,85.9%,50.6%,34%,47.3%,28.1%,29.7%
CCOc1cc2ncc(C#N)c(Nc3ccc(F)c(Cl)c3)c2cc1NC(=O)CC1CCSS1 (stereo not given),-50.6% (active),-50.9% (active),-74.5% (active),-66% (active),-64.4% (active),-15.3% (active),-48.6% (active),-75.6% (active),12.1%,-73.5% (active),-81.5% (active),-26.4% (active),-57.8% (active),-66.4% (active),-56.5% (active),-55.2% (active),-36.8% (active),-12.6% (active),-53.6% (active),-66.8% (active)
CSc1nc(NCCN2CCOCC2)c(C#N)c(-c2cccc([N+](=O)[O-])c2)n1,97.1%,106%,92.9%,89.4%,100%,101%,85.7%,99.5%,101%,111%,106%,100%,98.7%,86.3%,103%,96.7%,99.1%,90.3%,98.2%,101%
O=C1Nc2ccc(Br)cc2C12Oc1ccccc1C1CC(c3ccc(F)cc3)=NN12 (stereo not given),89%,83.1%,96.3%,104%,98.5%,109%,81%,91%,105%,109%,100%,84.7%,103%,105%,102%,85.5%,97.9%,91.9%,104%,103%
COc1ccc(C(=O)c2sc3nc4c(c(-c5cccnc5)c3c2N)CCCC4)cc1OC,97.7%,86.3%,99.5%,80.7%,77.4%,-11.7% (active),83%,82.2%,87.5%,94.6%,91.4%,15.2%,83.5%,38.3%,51%,64.9%,93.2%,73.4%,98.3%,118%
